Source: PubChem
FMDV RLuc = antivirals against foot and mouth disease virus replicon; FMDV replicon cells, Renilla luciferase signal; Potency, µM (top dose mostly 57.5 µM), inactives show top-dose activity change, negative = inhibition, most hits filed as inhibitors; 120,000 tested, 0.32% active; note: nearly all actives have a fitted effect of over 55% in size
FMDV FLuc = shows antiviral activity against foot and mouth disease virus; AID 1745856; FMDV antiviral cell assay, firefly luciferase signal; 120,000 tested, 0.23% active; Potency, µM (highest dose often 57.5 µM), for inactives: at the highest dose activity change, negative = inhibition, actives largely listed as inhibitors; note: nearly all actives have a fitted effect of over 60% in size
An asterisk follows results filed as active; u = inconclusive; [ ] = dose if it differs, or a comment. This is a sample that favours compounds with a hit; in the whole collection about 0.51% have one here. Calls come from the whole dose curve. % is set by controls: 0 for no effect and ±100 for the full control effect; potency is the fitted concentration of half-maximal effect.

SMILES | FMDV RLuc | FMDV FLuc
CCN(CC)c1cc(C)nc(Nc2ccc(NC(=O)CCCc3ccccc3)cc2)n1 | 31.6µM* | u
COc1ccc2c(c1)c(C(C)=O)c(C)n2CCc1ccc(OC)c(OC)c1 | -6.2% | -2.6%
Cc1c(C(=O)OC2CCCCCC2)[nH]c2c1C(=O)CC(c1ccccc1)C2 (stereo unspecified) | -9.5% | -12.3%
CNC(=O)c1ccccc1OCc1coc(-c2cccc(F)c2)n1 | 25.1µM* | u
Cc1ccc(-c2cc(C(=O)Nc3ccccn3)c3ccccc3n2)s1 | 3.7% | 58.3%
O=c1c2cnc(N3CCc4ccccc4C3)nc2ccn1-c1ccccc1 | u | 25.1µM*
COc1cc(C2CC(=O)N3CN(c4ccc(C)c(Cl)c4)CSC3=C2C#N)ccc1O (stereo unspecified) | -7.7% | 54.0%
Cc1ccc(-n2c(/C=C\c3ccc(F)c(F)c3)nc3ccccc3c2=O)c(C)c1 | 3.55µM* | 7.94µM*
COc1ccccc1OCC(=O)Nc1ccc(-c2nc3ccccc3o2)cc1 | 7.1% | 113.8%
COC(=O)C1(NC(=O)c2cc(Cl)ccc2Cl)CCCCCC1 | -5.4% | -11.2%
CCN(CC)CCN1C(=O)C(=O)/C(=C(/O)c2ccc(OCc3cccc(C)c3)cc2)C1c1ccco1 (stereo unspecified) | -8.4% | 105.1%
Cc1ccc(NC(=O)N2CCN(c3cccc(Cl)c3)CC2)cc1C | -5.3% | 31.3%
COc1cc(C2CC(=O)c3c([nH]c(C(=O)OC4CCCC4)c3C)C2)cc(OC)c1OC (stereo unspecified) | 8.91µM* | u
CC(C)(C)c1cc(-c2nc3ccccc3[nH]2)n[nH]1 | 7.9% | 2.82µM*
CCS(=O)(=O)N1CCN(c2ccc(N3CCCCC3)nn2)CC1 | 4.6% | 123.4%
CCN(CC)c1cc(C)nc(Nc2ccc(NS(=O)(=O)c3ccc(OC)c(OC)c3)cc2)n1 | -61.2% | u
CC1(C)CC(=O)C2=C(C1)Nc1[nH]n(-c3ccccc3)c(=O)c1C2c1ccc(O)cc1 (stereo unspecified) | 10µM* | 1.7%
O=C(Cn1c(=O)oc2cc(S(=O)(=O)N3CCCCCC3)ccc21)NCc1ccccc1Cl | u | 28.2µM*
NC(=O)c1[nH]ncc1NCc1cccnc1 | 4.3% | 4.0%
COc1ccc(C(C)=O)cc1COC(=O)COc1cccc(Br)c1 | -7.8% | -11.1%
CCCOc1ccc2ccccc2c1CN(C)C(=O)Cc1n[nH]c(=O)c2ccccc12 | u | 25.1µM*
Cc1ccc(NC(=O)COC(=O)c2ccc3ccccc3n2)c(C)c1 | 22.4µM* | u
CCOCc1ccc(CNC(=O)c2nccnc2N)cc1 | 25.1µM* | u
Cc1ccc(-c2cc(C(=O)OCC(=O)NC(=O)NC(C)C)c3ccccc3n2)o1 | 29.9% | 182.5%
Cc1csc2nc(-c3cccc(NC(=O)c4ccccc4F)c3)cn12 | 20.1% | 115.8%
SMILES | FMDV RLuc | FMDV FLuc
O=C(COc1ccccc1)Nc1ccc(S(=O)(=O)N(Cc2ccccc2)c2ccccc2)cc1 | -5.5% | -10.0%
Brc1ccc(OCc2ccccc2)c(CNCC2CCNCC2)c1 | -26.0% | -24.6%
COc1ccc(NS(=O)(=O)c2ccc(-c3cnc(C4CC4)o3)cc2)cc1OC | -12.9% | 8.91µM*
Cc1ccc(NC(=O)C2CCCCC2)cc1 | 1.1% | 197.4%
Cc1ccccc1CNC(=O)c1nccnc1N | 1.2% | 19.6%
Oc1ccc(-c2nc(-c3cc4ccccc4o3)cs2)cc1 | 11.4% | 233.9%
COc1ccc(/C=C\c2onc(C)c2S(=O)(=O)N2CCC(C(=O)Nc3ccc(C)c(F)c3)CC2)cc1 | -10.0% | -10.3%
Cc1nc(SCC(=O)Nc2ccccc2Br)oc1C | 8.8% | 0.0%
Nc1nccnc1C(=O)NCc1cccnc1 | -15.9%[1.06 µM] | -7.4%
COc1ccc(C(=O)Nc2nnc(SCc3cc(=O)c4cc(C)cc(C)c4[nH]3)s2)cc1 | -10.1% | 12.4%
CCOc1ccc(C(=O)Nc2nc(C)cs2)cc1OC | 3.6% | 1.3%
CCn1c2c(c(=O)n3ncc(C(=O)Nc4cc(Cl)ccc4OC)c13)CN(Cc1ccc(OC)cc1)CC2 | 11.1% | -20.8%
Cc1ccc(C(=O)Nc2nc(-c3nnn(-c4cccc(Cl)c4C)c3C)ns2)cc1C | 5.01µM* | 3.55µM*
COc1ccc(C(=O)Nc2ccc(S(=O)(=O)N(Cc3ccccc3)c3ccccc3)cc2)cc1 | 5.01µM* | 5.01µM*
Cc1cc(C)nc(NS(=O)(=O)c2ccc(NC(=O)c3nc(SC(C)C)ncc3Cl)cc2)n1 | 11.2µM* | -9.1%
COc1ccc(-c2ccc(CCC(=O)Nc3cc(Cl)ccc3OC)o2)cc1 | 0.0% | 0.0%
Cc1cc(C(=O)Cn2c(Cl)nc3c2c(=O)n(C)c(=O)n3C)c(C)n1C | 14.6% | 34.8%
COC(=O)Cc1c(C)c2ccc(OCc3ccccc3F)c(C)c2oc1=O | 15.5% | 173.1%
CN(C)S(=O)(=O)c1cccc(NC(=O)COc2ccc(Cl)cc2)c1 | 18.1% | 77.7%
COc1ccccc1C(=O)Nc1nc(-c2ccc(Br)cc2)ns1 | -4.2% | -2.9%
COC(=O)/C(=C\c1ccc(OC(=O)c2ccccc2)cc1)C(C)=O | 2.2% | 2.2%
C[C@@H]1O[C@@H](O[C@@H]2C=C3CC[C@@H]4[C@H](CC[C@]5(C)[C@@H](c6ccc(=O)oc6)CC[C@]45O)[C@@]3(C)CC2)[C@H](O)[C@H](O)[C@H]1O | -79.1% | -84.9%
COc1ccc(OCC(=O)N2CCC(c3nc4ccccc4s3)CC2)cc1 | 25.1µM* | 28.2µM*
COc1ccc(-c2nnc3c(C(=O)Nc4cccc5ccccc45)cccn23)cc1 | 11.8% | 40.0%
COc1ccc(N(Cc2cc(CN3CCOCC3)cs2)S(=O)(=O)c2cc(C)cc(C)c2)cc1 | -1.4% | 25.1µM*
SMILES | FMDV RLuc | FMDV FLuc
Cc1cc(N2CCCC2)nc(Nc2ccc(NS(=O)(=O)c3ccc(Br)cc3)cc2)n1 | -17.0% | 31.6µM*
CCc1nn2c(=O)cc(CNc3ccc4c(c3)OCCCO4)nc2s1 | 2.7% | 4.47µM*
CCOc1ccc(-c2cc(C(=O)O)c3ccccc3n2)cc1OCC | 20µM* | -10.2%
Cc1cccc(NC(=O)c2sc3nc4c(cc3c2N)CN(Cc2ccccc2)CC4)c1 | -5.7% | 96.9%
Cc1ccccc1C(=O)Nc1nc(-c2ccc(Br)cc2)ns1 | 35.5µM* | u
CCCn1c(=O)[nH]c(=O)c2c1nc(-c1ccc(C#N)cc1)n2CCN1CCOCC1 | -13.6% | -1.1%
O=C(Cn1c(CO)cnc1SCc1c(F)cccc1Cl)NCc1ccccc1 | 10.6% | 1.4%
CC(=O)C1=C(C)Oc2ncn3nc(COc4cccc(C)c4C)nc3c2C1c1ccco1 (stereo unspecified) | -6.7% | -7.1%
N#Cc1nc(COc2ccc(Br)cc2)oc1NCc1ccco1 | -7.9% | 0.0%
O[C@@H](COc1cccc2ncccc12)CN1CCN(C2c3ccccc3[C@@H]3[C@H](c4ccccc42)C3(F)F)CC1 (stereo partly specified) | 25.1µM* | -12.7%[11.5 µM]
Cc1ccc2nc(-c3ccco3)cc(C(=O)O)c2c1 | -6.9% | 0.0%
O=C1c2c(O)ccc(O)c2C(=O)c2c(NCCNCCO)ccc(NCCNCCO)c21 | u | 28.2µM*
CCOc1ccc(S(=O)(=O)Nc2nc3ccccc3nc2Nc2ccc(F)cc2)cc1 | 2.0% | 3.3%
O=C(O)c1ccccc1C(=O)/C=C/c1ccc(Cl)cc1 | 28.2µM* | 57.4%
O=C(Nc1ccc2ccccc2n1)c1ccc(S(=O)(=O)NC2CC2)cc1 | -3.8% | -2.3%
CCOc1ccc(CN(CC)Cc2cc(=O)oc3ccc(OC)cc23)cc1 | 25.1µM* | u
O=C(Nc1ccc(N2CCN(Cc3ccccc3)CC2)cc1)c1cnc2ccccc2n1 | 7.94µM* | u
CN(CC(=O)N(C)C1CCCc2ccccc21)c1ncnc2nc[nH]c12 (stereo unspecified) | -15.6% | -11.4%
O=c1oc(-c2ccncc2)cc2ccccc12 | 10.2% | 20.2%
O=C(Nc1ccccc1)c1cc(=O)c2ccccc2o1 | 1.7% | 0.0%
Cc1ccc(OCC(O)Cn2c(NCC(=O)O)nc3c2c(=O)n(C)c(=O)n3C)cc1 (stereo unspecified) | -15.7% | -6.1%
O=C(Nc1ccc2nc(N3CCN(C4CCCCC4)CC3)cc(C(=O)O)c2c1)c1cccc(Cl)c1 | -6.2% | -1.9%
